# According to ChEMBL document CHEMBL2218924, “A broad activity screen in support of a chemogenomic map for kinase signalling research and drug discovery” (Biochem J, 2013):
# Assays:
# [1] = molecular target: Calcium/calmodulin-dependent protein kinase type II subunit beta (Homo sapiens) (UniProt Q13554); conditions: at 1 µM
# [2] = molecular target: Calcium/calmodulin-dependent protein kinase type II subunit beta (Homo sapiens) (UniProt Q13554); conditions: at 10 µM
# [3] = molecular target: Calcium/calmodulin-dependent protein kinase type II subunit gamma (Homo sapiens) (UniProt Q13555); conditions: at 1 µM
# [4] = molecular target: Calcium/calmodulin-dependent protein kinase type II subunit gamma (Homo sapiens) (UniProt Q13555); conditions: at 10 µM
# [5] = molecular target: Calcium/calmodulin-dependent protein kinase type II subunit delta (Homo sapiens) (UniProt Q13557); conditions: at 1 µM
# [6] = molecular target: Calcium/calmodulin-dependent protein kinase type II subunit delta (Homo sapiens) (UniProt Q13557); conditions: at 10 µM
# [7] = molecular target: T1, Calcium/calmodulin-dependent protein kinase type IV (Homo sapiens) (UniProt Q16566); conditions: at 1 µM
# T1 sequence (whole entry): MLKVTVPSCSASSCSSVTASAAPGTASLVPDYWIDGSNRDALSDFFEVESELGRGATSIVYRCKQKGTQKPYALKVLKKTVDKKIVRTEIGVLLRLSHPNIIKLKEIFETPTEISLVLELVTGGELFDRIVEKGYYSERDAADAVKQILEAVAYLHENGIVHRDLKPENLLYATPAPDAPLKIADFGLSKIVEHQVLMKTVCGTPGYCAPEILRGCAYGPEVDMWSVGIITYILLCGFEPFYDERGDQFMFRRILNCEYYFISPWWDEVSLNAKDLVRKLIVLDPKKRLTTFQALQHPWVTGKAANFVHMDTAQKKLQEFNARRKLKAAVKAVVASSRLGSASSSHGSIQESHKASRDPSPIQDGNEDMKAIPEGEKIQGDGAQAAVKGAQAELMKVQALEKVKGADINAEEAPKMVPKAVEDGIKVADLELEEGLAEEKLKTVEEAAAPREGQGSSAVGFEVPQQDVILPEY
# [8] = molecular target: T1, Calcium/calmodulin-dependent protein kinase type IV (Homo sapiens); conditions: at 10 µM
# [9] = molecular target: Death-associated protein kinase 1 (Homo sapiens) (UniProt P53355); conditions: at 10 µM
# [10] = molecular target: Death-associated protein kinase 2 (Homo sapiens) (UniProt Q9UIK4); conditions: at 1 µM
# [11] = molecular target: Death-associated protein kinase 2 (Homo sapiens) (UniProt Q9UIK4); conditions: at 10 µM
# [12] = molecular target: T2, Serine/threonine-protein kinase DCLK2 (Homo sapiens) (UniProt Q8N568); conditions: at 1 µM
# T2 sequence (whole entry): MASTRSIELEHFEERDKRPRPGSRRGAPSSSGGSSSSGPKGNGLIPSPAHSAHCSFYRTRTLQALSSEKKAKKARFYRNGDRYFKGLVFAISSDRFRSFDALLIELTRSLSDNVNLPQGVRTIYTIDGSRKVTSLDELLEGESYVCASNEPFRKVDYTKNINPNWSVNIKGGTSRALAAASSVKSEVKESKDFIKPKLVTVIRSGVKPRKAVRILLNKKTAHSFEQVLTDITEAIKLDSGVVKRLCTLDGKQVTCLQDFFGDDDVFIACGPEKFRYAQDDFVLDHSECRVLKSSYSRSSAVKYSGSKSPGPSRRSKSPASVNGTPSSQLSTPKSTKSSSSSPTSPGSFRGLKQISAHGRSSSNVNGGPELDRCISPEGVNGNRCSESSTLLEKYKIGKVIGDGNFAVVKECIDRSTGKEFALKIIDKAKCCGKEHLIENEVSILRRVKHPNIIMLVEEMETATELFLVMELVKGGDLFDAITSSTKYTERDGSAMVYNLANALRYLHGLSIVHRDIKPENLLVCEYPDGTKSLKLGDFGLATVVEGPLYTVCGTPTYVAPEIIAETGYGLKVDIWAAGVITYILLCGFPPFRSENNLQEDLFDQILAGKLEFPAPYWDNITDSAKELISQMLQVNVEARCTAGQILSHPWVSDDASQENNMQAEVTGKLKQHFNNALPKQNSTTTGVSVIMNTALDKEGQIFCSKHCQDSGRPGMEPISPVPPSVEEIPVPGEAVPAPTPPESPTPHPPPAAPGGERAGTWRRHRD
# [13] = molecular target: T2, Serine/threonine-protein kinase DCLK2 (Homo sapiens); conditions: at 10 µM
# [14] = molecular target: T3, Discoidin domain-containing receptor 2 (Homo sapiens) (UniProt Q16832); conditions: at 1 µM
# T3 sequence (whole entry): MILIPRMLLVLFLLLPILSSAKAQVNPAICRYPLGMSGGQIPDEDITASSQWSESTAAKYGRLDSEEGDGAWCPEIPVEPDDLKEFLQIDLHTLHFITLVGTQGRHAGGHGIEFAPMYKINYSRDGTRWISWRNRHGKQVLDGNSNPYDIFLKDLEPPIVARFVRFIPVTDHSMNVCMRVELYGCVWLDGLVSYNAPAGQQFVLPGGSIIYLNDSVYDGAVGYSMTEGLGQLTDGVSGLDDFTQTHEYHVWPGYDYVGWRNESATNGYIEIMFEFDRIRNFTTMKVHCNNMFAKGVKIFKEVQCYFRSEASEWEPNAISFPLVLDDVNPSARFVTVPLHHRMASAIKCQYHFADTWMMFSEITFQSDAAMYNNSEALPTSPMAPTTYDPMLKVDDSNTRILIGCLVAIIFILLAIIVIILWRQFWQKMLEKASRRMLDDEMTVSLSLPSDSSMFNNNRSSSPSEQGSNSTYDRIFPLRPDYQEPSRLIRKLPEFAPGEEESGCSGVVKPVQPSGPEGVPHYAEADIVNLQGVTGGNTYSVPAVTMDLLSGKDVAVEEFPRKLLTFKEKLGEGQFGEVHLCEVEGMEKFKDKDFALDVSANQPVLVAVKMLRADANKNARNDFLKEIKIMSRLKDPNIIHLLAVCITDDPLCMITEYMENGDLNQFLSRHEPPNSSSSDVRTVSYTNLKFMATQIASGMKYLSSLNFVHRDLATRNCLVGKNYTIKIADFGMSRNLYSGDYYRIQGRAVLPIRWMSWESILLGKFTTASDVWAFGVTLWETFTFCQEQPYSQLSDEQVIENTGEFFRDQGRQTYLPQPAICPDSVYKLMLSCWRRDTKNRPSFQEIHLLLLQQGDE
# [15] = molecular target: T3, Discoidin domain-containing receptor 2 (Homo sapiens); conditions: at 10 µM
# [16] = molecular target: T4, Myotonin-protein kinase (Homo sapiens) (UniProt Q09013); conditions: at 1 µM
# T4 sequence (whole entry): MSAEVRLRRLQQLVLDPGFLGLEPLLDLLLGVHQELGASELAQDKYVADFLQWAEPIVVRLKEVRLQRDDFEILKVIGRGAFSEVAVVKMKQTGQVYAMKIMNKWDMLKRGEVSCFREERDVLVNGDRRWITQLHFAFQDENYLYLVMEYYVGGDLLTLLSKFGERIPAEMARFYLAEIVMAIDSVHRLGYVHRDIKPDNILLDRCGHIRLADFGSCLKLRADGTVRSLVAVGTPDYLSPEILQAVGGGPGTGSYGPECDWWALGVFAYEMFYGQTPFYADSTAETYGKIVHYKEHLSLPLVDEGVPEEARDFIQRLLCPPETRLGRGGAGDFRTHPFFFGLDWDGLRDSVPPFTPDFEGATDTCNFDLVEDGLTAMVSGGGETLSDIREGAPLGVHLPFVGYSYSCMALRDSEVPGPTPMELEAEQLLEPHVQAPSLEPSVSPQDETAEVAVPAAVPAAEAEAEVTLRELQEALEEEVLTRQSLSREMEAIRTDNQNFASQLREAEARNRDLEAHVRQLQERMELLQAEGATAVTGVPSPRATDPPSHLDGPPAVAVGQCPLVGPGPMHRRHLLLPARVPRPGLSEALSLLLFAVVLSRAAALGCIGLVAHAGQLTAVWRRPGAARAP
# [17] = molecular target: T4, Myotonin-protein kinase (Homo sapiens); conditions: at 10 µM
# [18] = molecular target: Calcium/calmodulin-dependent protein kinase type 1 (Homo sapiens) (UniProt Q14012); conditions: at 10 µM
# [19] = molecular target: T5, Serine/threonine-protein kinase 17A (Homo sapiens) (UniProt Q9UEE5); conditions: at 1 µM
# T5 sequence (whole entry): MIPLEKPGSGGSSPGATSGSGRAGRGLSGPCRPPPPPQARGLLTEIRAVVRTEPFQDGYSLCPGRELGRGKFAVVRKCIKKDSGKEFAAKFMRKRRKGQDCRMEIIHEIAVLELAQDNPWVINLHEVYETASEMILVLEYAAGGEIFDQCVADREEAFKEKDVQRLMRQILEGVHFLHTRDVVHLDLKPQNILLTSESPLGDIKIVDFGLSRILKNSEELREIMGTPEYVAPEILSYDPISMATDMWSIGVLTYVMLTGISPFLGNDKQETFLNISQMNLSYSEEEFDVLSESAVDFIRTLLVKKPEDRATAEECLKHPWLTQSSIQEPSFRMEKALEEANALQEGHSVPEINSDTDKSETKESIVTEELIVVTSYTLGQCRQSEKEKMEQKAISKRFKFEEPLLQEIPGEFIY
# Sequence of Death-associated protein kinase 1 (Homo sapiens) (P53355 whole entry, looked up): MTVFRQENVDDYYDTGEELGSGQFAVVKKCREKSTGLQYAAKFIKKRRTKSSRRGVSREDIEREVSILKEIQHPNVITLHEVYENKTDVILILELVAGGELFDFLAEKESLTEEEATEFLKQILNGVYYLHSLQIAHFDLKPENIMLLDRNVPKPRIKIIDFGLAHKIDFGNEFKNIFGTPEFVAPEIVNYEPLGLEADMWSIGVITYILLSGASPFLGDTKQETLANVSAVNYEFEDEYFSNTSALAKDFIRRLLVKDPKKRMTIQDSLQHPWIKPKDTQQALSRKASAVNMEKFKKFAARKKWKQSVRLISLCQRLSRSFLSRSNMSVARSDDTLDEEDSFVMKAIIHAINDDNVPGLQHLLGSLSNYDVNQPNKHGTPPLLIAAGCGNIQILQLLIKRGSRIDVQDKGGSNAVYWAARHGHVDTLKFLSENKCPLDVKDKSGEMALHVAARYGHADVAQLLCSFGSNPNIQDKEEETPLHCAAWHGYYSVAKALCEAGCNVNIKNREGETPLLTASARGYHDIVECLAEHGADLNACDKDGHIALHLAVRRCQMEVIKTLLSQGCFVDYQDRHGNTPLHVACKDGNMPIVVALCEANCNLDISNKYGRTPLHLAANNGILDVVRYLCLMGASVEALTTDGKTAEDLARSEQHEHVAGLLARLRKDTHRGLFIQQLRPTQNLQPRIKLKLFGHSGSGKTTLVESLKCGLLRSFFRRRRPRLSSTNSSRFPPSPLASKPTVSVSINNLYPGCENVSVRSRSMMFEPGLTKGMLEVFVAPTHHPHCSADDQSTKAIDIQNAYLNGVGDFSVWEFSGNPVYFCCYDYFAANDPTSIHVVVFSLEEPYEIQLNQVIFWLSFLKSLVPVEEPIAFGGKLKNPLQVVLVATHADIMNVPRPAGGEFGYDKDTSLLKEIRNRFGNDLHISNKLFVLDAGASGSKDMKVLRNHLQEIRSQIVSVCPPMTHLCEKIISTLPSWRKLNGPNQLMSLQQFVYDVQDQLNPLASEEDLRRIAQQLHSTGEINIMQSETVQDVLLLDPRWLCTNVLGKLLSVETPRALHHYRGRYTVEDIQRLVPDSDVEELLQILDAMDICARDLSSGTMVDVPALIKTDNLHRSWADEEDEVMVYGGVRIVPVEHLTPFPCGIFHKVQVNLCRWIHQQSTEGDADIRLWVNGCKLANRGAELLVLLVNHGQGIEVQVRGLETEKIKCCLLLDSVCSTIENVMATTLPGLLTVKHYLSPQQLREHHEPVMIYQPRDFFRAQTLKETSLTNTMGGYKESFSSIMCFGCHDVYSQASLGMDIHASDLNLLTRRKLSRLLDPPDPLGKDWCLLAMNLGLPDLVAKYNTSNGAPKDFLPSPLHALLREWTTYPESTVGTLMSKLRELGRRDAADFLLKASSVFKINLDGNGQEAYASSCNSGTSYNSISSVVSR
# Sequence of Death-associated protein kinase 2 (Homo sapiens) (Q9UIK4 whole entry, looked up): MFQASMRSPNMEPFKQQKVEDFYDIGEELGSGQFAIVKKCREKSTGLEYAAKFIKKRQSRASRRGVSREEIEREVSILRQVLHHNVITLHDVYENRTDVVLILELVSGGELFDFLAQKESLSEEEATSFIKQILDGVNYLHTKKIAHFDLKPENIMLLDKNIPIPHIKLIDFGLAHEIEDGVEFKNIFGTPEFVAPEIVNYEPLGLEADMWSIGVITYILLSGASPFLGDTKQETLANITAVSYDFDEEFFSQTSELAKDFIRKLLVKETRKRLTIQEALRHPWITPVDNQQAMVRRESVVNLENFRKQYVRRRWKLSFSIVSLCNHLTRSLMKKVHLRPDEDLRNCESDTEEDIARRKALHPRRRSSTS
# Sequence of Calcium/calmodulin-dependent protein kinase type II subunit beta (Homo sapiens) (Q13554 whole entry): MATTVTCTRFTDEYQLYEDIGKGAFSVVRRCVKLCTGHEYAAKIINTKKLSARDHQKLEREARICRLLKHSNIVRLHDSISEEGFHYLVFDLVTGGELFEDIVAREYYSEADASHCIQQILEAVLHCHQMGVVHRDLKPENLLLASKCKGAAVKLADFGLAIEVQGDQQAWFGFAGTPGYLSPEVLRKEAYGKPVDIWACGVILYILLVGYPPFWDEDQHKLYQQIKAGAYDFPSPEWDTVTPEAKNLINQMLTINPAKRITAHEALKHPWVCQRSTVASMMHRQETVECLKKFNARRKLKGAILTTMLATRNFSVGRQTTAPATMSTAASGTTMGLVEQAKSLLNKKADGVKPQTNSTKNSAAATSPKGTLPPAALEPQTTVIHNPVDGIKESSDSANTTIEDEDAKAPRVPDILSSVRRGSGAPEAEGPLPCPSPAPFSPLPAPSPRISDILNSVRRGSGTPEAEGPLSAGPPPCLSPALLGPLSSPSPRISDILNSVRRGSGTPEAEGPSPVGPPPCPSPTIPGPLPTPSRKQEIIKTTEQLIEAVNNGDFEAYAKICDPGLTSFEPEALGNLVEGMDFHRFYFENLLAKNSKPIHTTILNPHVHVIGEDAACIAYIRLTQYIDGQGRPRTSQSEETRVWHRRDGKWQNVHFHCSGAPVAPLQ
# Sequence of Calcium/calmodulin-dependent protein kinase type II subunit delta (Homo sapiens) (Q13557 whole entry): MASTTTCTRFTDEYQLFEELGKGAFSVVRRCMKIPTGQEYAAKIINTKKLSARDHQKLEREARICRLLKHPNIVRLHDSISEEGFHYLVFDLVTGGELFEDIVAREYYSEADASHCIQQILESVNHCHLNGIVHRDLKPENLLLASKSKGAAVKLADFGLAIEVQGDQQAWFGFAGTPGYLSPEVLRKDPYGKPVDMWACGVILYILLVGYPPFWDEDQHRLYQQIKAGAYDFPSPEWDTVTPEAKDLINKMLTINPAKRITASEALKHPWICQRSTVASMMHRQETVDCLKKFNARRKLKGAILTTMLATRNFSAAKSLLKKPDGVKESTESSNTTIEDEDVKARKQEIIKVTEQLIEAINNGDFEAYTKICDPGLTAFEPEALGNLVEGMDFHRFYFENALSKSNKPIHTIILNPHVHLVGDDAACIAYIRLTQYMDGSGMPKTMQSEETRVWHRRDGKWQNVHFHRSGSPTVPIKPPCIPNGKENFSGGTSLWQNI
# Sequence of Calcium/calmodulin-dependent protein kinase type II subunit gamma (Homo sapiens) (Q13555 whole entry): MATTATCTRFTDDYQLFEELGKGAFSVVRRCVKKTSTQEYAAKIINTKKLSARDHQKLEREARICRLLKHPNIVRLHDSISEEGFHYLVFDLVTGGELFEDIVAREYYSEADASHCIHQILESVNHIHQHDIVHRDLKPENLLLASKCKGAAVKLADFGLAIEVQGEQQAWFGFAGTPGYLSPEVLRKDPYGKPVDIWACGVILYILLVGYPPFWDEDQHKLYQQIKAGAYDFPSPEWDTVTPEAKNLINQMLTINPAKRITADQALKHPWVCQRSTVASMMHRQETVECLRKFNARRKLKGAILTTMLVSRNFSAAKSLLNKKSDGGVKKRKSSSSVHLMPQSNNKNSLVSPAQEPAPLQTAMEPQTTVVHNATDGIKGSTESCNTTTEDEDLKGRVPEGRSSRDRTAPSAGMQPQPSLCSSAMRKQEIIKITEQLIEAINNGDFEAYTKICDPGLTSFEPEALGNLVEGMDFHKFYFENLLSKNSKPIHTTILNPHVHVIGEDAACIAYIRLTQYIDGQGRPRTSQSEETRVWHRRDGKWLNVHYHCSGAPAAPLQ
# Sequence of Calcium/calmodulin-dependent protein kinase type 1 (Homo sapiens) (Q14012 whole entry, looked up): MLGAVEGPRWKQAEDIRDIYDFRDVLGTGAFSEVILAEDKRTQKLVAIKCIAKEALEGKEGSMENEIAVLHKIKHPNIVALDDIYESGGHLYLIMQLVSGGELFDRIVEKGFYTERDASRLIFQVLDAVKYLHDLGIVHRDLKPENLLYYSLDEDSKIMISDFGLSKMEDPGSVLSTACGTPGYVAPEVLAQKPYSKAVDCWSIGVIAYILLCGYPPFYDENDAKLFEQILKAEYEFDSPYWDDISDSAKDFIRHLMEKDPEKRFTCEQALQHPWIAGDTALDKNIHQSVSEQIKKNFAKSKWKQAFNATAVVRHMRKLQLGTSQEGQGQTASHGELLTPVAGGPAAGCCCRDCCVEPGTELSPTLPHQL
SMILES,residual activity [1] [%],residual activity [2] [%],residual activity [3] [%],residual activity [4] [%],residual activity [5] [%],residual activity [6] [%],residual activity [7] [%],residual activity [8] [%],residual activity [9] [%],residual activity [10] [%],residual activity [11] [%],residual activity [12] [%],residual activity [13] [%],residual activity [14] [%],residual activity [15] [%],residual activity [16] [%],residual activity [17] [%],residual activity [18] [%],residual activity [19] [%]
CC(C)[C@H](CO)Nc1nc(Nc2cc(N)cc(Cl)c2)c2ncn(C(C)C)c2n1,92,58,76,20,80,24,96,33,80,99,97,94,95,95,88,87,90,,
O=C(c1cc2cc(O)ccc2[nH]1)c1cc2cc(O)ccc2[nH]1,53,14,30,2,23,4,114,76,,,73,70,59,,,120,122,37,13
O=C1Nc2ccccc2/C1=C\c1c(Cl)[nH]c2ccccc12,,25,,39,87,34,,,83,,,,,,,119,,51,83
COc1cc2nccc(Oc3ccc(NC(=S)NC(=O)c4ccccc4C)cc3)c2cc1OC,79,66,,,,85,121,84,76,99,99,82,94,26,11,138,141,75,129
CN(C)S(=O)(=O)c1ccc2c(c1)/C(=C/c1cc3c([nH]1)CCCC3)C(=O)N2,71,59,17,12,18,13,89,98,99,,,55,55,,,113,92,94,70
CCOC(=O)c1c(C)[nH]c(/C=C2\C(=O)Nc3ccccc32)c1C,98,93,77,48,79,59,,,99,,,,,,,,,77,86
Fc1ccc(-c2nc3n(c2-c2ccncc2)CCS3)cc1,100,95,,,,,,,93,,,,,83,35,87,96,,
COc1cc2c(cc1OC)-c1n[nH]c(Nc3cccc(F)c3)c1C2,,56,99,60,,,,,,99,107,109,132,,,,136,,
